IL1B secr inh = qHTS for Inhibitors of Inflammasome Signaling: IL-1-beta AlphaLISA Primary Screen | THP-1 LPS/ATP IL-1B secretion, AlphaLISA, 16 h; active compounds read low | activity change, % at 57.5 µM | 360,000 compounds, 4.7% hits | AID 743279, 2014; in the data active = activity change below about -50%; inconclusive = mostly about -30% to -49%; note: % is set by controls: 0 for no effect and ±100 for the full control effect
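Secreted IL-1B measured by AlphaLISA bead assay after 16 h compound exposure of THP-1 cells; compounds (final up to 57.5 uM) added 1 h before LPS (250 ng/mL) and ATP (1.25 mM) stimulation; lower signal means less secretion.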
HepG2 viability = qHTS for Inhibitors of TGF-b: Cytotox Counterscreen | Potency, µM (series often up to 46.1 µM), for the others: at the top dose activity change, negative = cytotoxicity, hits mostly cytotoxic | 410,000 compounds, 0.76% hits | HepG2 CAGA-GFP viability, ATP luminescence, 18 h; note: potency is the fitted concentration of half-maximal effect
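CellTiter-Glo luminescence gave cytotoxicity after 18 hours at 37 degrees C. The cells were HepG2 CAGA-GFP in 1% FBS DMEM, stimulated with 500 pg/mL TGF-beta after compound addition. %Activity was normalised to no-cell wells (complete cell-killing) and DMSO (no toxicity), and curves were fitted and classified.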
TGFb inhibitor = qHTS for Inhibitors of TGF-b; Potency, µM (top dose mostly 46.1 µM), inactives show at the highest dose activity, negative = inhibition, hits mostly inhibitors; 410,000 compounds, 1.2% hits; HepG2 CAGA-GFP TGF-b/SMAD3 reporter, GFP fluorescence, 18 h; TGF-beta stimulated, 500 pg/mL final; note: potency is the fitted concentration of half-maximal effect; % is set by controls: 0 for no effect and ±100 for the full control effect; nearly all actives have a fitted effect of over 65% in size
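Per well, imaged GFP fluorescence of HEPG2 CAGA-GFP cells gives the signal; cells get compound, then TGF-beta (500 pg/mL final), 18 h at 37 degrees C; %Activity versus -TGF-beta and +DMSO controls.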
ASM inhibitor = Inhibitors of Secretory Acid Sphingomyelinase (S-ASM): qHTS | Sphingomyelin phosphodiesterase (Homo sapiens), P17405 | placental ASM, HMU-PC fluorogenic substrate, 60 min | Potency, µM (titrated, usually from 57.5 µM), without a hit: at the highest dose activity change, negative = inhibition, actives largely listed as inhibitors | 340,000 compounds, 0.006% hits; note: potency is the fitted concentration of half-maximal effect
Target sequence (P17405 47-631 limits assumed): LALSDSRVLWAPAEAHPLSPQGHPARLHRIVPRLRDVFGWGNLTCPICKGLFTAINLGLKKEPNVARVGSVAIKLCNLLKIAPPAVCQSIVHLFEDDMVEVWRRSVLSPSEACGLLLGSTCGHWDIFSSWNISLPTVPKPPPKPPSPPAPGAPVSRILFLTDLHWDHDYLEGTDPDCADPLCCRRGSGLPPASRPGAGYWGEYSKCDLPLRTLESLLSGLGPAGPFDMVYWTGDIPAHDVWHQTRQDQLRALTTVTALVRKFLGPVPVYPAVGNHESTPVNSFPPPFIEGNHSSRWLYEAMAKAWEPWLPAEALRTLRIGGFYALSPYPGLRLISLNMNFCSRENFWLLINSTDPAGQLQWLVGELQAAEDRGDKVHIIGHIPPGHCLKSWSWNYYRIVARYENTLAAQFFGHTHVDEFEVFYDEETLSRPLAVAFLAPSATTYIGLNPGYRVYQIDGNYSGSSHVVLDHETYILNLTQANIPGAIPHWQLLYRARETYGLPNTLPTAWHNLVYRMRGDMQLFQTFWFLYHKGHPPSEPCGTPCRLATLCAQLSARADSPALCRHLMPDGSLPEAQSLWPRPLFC
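Human placenta-derived ASM enzyme was preincubated with compound for 10 minutes at room temperature, then given fluorogenic substrate HMU-PC0 (9 uM final) for 60 minutes at 37 °C; a pH 10 stop preceded fluorescence reading at Ex 386/Em 447 nm.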
DT40 TDP1 CPT = qHTS for Inhibitors of human tyrosyl-DNA phosphodiesterase 1 (TDP1): qHTS in cells in presence of CPT | Potency, µM (doses to about 46.2 µM), for the others: top-dose activity change, negative = growth inhibition, usual class: inhibitors | 420,000 compounds, 12% hits | AID 686979, 2013 | chicken DT40 Tdp1-/-;hTDP1 cells + 20 nM CPT, ATP luminescence, 48 h; note: potency is the fitted concentration of half-maximal effect; % is set by controls: 0 for no effect and ±100 for the full control effect; nearly all actives have a fitted effect of over 55% in size
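Cell growth measured by CellTiter-Glo luminescence after a minimum 48 h, 37 C compound exposure with 20 nM CPT in Tdp1-knockout DT40 cells stably expressing hTDP1, seeded 400/well; qHTS titration format.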
DT40 TDP1 no CPT = qHTS for Inhibitors of human tyrosyl-DNA phosphodiesterase 1 (TDP1): qHTS in cells in absence of CPT; AID 686978, 2013; 420,000 compounds, 15% hits; DT40 Tdp1-/- hTDP1 cells, no CPT, ATP luminescence, 48 h; Potency, µM (top dose mostly 46.2 µM), inactives show at the highest dose activity change, negative = growth inhibition, actives largely listed as inhibitors; note: potency is the fitted concentration of half-maximal effect; % is set by controls: 0 for no effect and ±100 for the full control effect; nearly all actives have a fitted effect of over 55% in size
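Chicken DT40 Tdp1-/- cells stably complemented with human TDP1 were seeded at 400 cells/well with DMSO in place of 20 nM camptothecin. After compound pinning, cells grew at least 48 hr at 37 °C; viability read by CellTiter-Glo luminescence.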
* marks the source's active call; other numbers are inactive results; u = inconclusive; x = not tested or not shown; [ ] = another dose, or the depositor's remark. Shown are actives, neighbours in structure and some others; about 19% of the full set was active somewhere. Unless noted, calls come from the whole dose curve; as a rule, active = well fitted curve in the direction sought with a large enough effect; inconclusive = small, poorly fitted or top-dose-only effect, or another doubt; inactive = no such curve, though single readings can be large; an effect the other way counts as inactive or inconclusive.

SMILES	IL1B secr inh	HepG2 viability	TGFb inhibitor	ASM inhibitor	DT40 TDP1 CPT	DT40 TDP1 no CPT
COC(=O)c1ccccc1NC(=O)c1ncoc1-c1ccco1	x	-13%	22%	x	13µM*	u
O=C(/C=C\c1ccc(-c2ccccc2)o1)c1ccccc1	-92*	-28%	-24%	14%	u	u
C/C(=N\NS(=O)(=O)c1ccc([N+](=O)[O-])cc1)c1ccc(NC(=O)c2ccco2)cc1	-8	11%	12%	-7%	3%	-5%
Cc1cccc(C)c1OCCNC(=O)C(=O)NCc1ccco1	47	1%	-17%	-1%	1.8µM*	2.3µM*
CC(C)N1CCC(N2CCN(Cc3ccc(-c4ccc(Cl)cc4)o3)CC2CCO)CC1 (stereo unspecified)	-69*	-28%	0%	8%	u	18µM*
CCc1cc(C(=O)Nc2cc(S(=O)(=O)N(C)C)ccc2C)sc1C	-17	-74%	-29%	-4%	15µM*	13µM*
Cc1cc(Cl)ccc1C(=O)C1CCCN(C(=O)c2cnn(C(C)C)c2)C1 (stereo unspecified)	26	0%	8%	-1%	u	u
COc1cc(OC)c2c(c1)OC(=O)CC2c1ccc(C)cc1 (stereo unspecified)	-12	-20%	-6%	4%	-30%	u
N#C/C(=C(/O)C(Cl)c1ccccc1)c1nc2ccccc2s1 (stereo unspecified)	-5	-28%	0%	-3%	6.5µM*	13µM*
CCN(CC)C(=O)c1cccc(-c2csc(C(O)c3ccccc3)n2)c1 (stereo unspecified)	11	-19%	0%	x	u	23µM*
C/C(=N\NC(=O)c1ccc(CN2CCc3ccccc3C2)cc1)c1ccccc1O	163	-1%	u	28%	12µM*	8.2µM*
COC(=O)[C@]12CCCCC=C1N(Cc1ccccc1)C(=O)[C@H](CC(=O)N1CCCCC1)C2	-2	x	x	x	u	u
Cc1c(CNC2CCCCCC2)c(C(=O)O)c(C)n1Cc1ccc(F)cc1Cl	x	-6%	4%	x	u	u
CCOc1ccc(C(=O)NNC(=O)CN2C(=O)C3CC=CCC3C2=O)cc1OC (stereo unspecified)	2	2%	-2%	0%	5%	-8%
CC1N=C2c3ccccc3N=C(SCC(=O)NCCc3ccc(Cl)cc3)N2C1=O (stereo unspecified)	x	-9%	-34%	x	u	-15%
N#Cc1ccc(OCC(=O)NCCCn2ccnc2)cc1	19	2%	1%	0%	0%	0%
Cc1ccc2c(=O)cc(C(=O)Nc3ccc(S(=O)(=O)N4CCCCCC4)cc3)oc2c1	x	4%	2%	x	-8%	-7%
COc1ccc(-c2nc(-c3ccccc3)c(-c3ccc(F)cc3)[nH]2)c(OC)c1C	x	-16%	u	x	21µM*	u
COCCNC(=O)c1cc2c(c(-c3cccc(-c4cc5ccccc5o4)c3)n1)[C@H](CCO)N(S(=O)C(C)(C)C)C2 (stereo partly specified)	-8	-5%	-5%	x	u	23µM*
CCOc1ccc(-c2nc(CNC(=O)NC3CCCCC3)c(C)o2)cc1	x	-1%	-1%	x	-10%	6%
O=C(NC(NC(=S)Nc1c(Cl)cc(Cl)cc1Cl)C(Cl)(Cl)Cl)OCc1ccccc1 (stereo unspecified)	-58*	-26%	u	-11%	u	16µM*
O=C(CSc1ccc(-c2ccccn2)nn1)Nc1nccs1	15	10%	-13%	2%	-27%	-18%
C=C1CCC[C@]2(C)C[C@H]3OC(=O)C(CNC(C)CCCC(C)C)[C@H]3CC12 (stereo partly specified)	-99*	-46%	11µM*	5%	u	21µM*
O=C(COc1ccccc1C(=O)OCC(=O)Nc1cccc2ccccc12)Nc1ccc(Br)cc1	x	2%	7%	x	u	u
Cc1oc(=O)cc(OCc2ccccc2)c1C	4	-3%	5%	2%	u	-28%
SMILES	IL1B secr inh	HepG2 viability	TGFb inhibitor	ASM inhibitor	DT40 TDP1 CPT	DT40 TDP1 no CPT
COC(=O)C1CC(c2ccccc2)N(c2ccccc2)O1 (stereo unspecified)	10	6%	-2%	x	4%	7%
C/C(Cn1nnc([N+](=O)[O-])n1)=N\NC(=O)c1cccc(Cl)c1	31	-52%	u	2%	16µM*	u
Cc1ccc2oc(-c3cc(NC(=O)Cc4ccccc4)ccc3Cl)nc2c1	x	-7%	-25%	x	u	u
O=C(c1ccccc1)N1N=C(c2ccccc2O)CC1c1ccccc1 (stereo unspecified)	13	-33%	u	-5%	21µM*	u
Cc1ccc(C2=Nc3ccccc3NC(c3ccncc3)=N2)cc1	x	-19%	-9%	x	u	13µM*
CCN(CC)c1ccc(C(=O)NCc2ccc3c(c2)CCN3C(=O)c2cccc(C)c2)cc1	x	-19%	-15%	x	u	u
CCN1CCCC1CN(Cc1cc2ccc(C)cc2[nH]c1=O)C(=S)Nc1ccccc1OC (stereo unspecified)	-12	-37%	u	3%	u	21µM*
COc1ccc(-n2ncc(Cl)c(Cl)c2=O)cc1	-107*	-30%	u	6%	4.1µM*	2.9µM*
COc1ccc(-c2cc(C(=O)NCCc3ccccc3)c3c(-c4ccc(Cl)cc4)[nH]nc3n2)cc1	x	-2%	-24%	x	12µM*	10µM*
C=CCOC(=O)C(C#N)c1nc2ccccc2nc1N1CCN(Cc2ccc3c(c2)OCO3)CC1 (stereo unspecified)	-52*	-2%	4%	-4%	u	u
COc1cc(NC(=O)C2=C(C)OCCS2)c(Cl)cc1C(=O)NCCN(C)C	-83*	4%	-1%	0%	-4%	-22%
